Measured values as given in PubChem BioAssay.
Active and inactive are the calls of the source. Unless noted, the rule behind the calls is not given here.

What was measured:
[1] = HepG2 liver cancer cell viability effects, profiling panel, resazurin fluorescence, 24 h, PK04 Diversity Set (AID 1172); conditions: higher = more signal
[2] = basal S. cerevisiae growth modulation, no modifier, primary screen, OD600, strain BY4716, 24 h, basal condition (AID 1173); conditions: OD600, 24 h, higher = more signal, called active from +8 up or from −8 down
[3] = MM1S myeloma cell viability, profiling panel, resazurin fluorescence, basal, 24 h, PK04 Diversity Set (AID 1174); conditions: higher = more signal, called active from +8 up or from −8 down;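 note: MM1S multiple myeloma cell line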
[4] = target: Dihydroorotate dehydrogenase (quinone), mitochondrial (Plasmodium falciparum (isolate 3D7)) (UniProt Q08210); test: PfDHODH enzyme inhibitors, primary screen, biochemical, C-terminal His tag, absorbance 600 nm (AID 1175); conditions: DCIP absorbance 600 nm, higher = more signal, called active from +8 up or from −8 down;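 note: recombinant parasite enzyme with a five histidine tag at its C terminus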
[5] = P. aeruginosa biofilm formation inhibitors, primary screen, strain PAO1, LB-PBS medium, absorbance 600 nm (AID 1176); conditions: P. aeruginosa PAO1 growth/biofilm, A600, 12 h; higher = more signal
[6] = S. cerevisiae RM11-1a growth modifiers, primary screen, strain RM11-1a, OD600, basal, 24 h (AID 1177); conditions: OD600, 24 h, higher = more signal, called active from +8 up or from −8 down;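 note: cultures grown under basal conditions with no added stressor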
[7] = E. coli acrAB mutant growth effects, primary screen, E. coli filamentation inducers, strain DRC39, OD650, 24 h (AID 1178); conditions: higher = more signal, called active from +8 up or from −8 down;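 note: growth measured as culture turbidity by optical density at 650 nm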
[8] = E. coli acrAB mutant growth effects, primary screen, E. coli filamentation inducers, strain DRC39, OD650, 48 h (AID 1179);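 note: screen aims at cell division blockers that make cells filament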; conditions: E. coli DRC39 delta-acrAB growth, higher = more signal, called active from +8 up or from −8 down
[9] = RPMI8226 myeloma cell viability, profiling panel, resazurin fluorescence, basal, 24 h, PK04 Diversity Set (AID 1180); conditions: higher = more signal;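 note: RPMI8826 multiple myeloma cell line at 5000 cells per well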
[10] = target: E3 ubiquitin-protein ligase XIAP (Homo sapiens) (UniProt P98170); test: XIAP binders, primary screen, biophysical, small-molecule microarray, fluorescence 635 nm (AID 1181); conditions: small-molecule microarray binding, higher = more signal;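 note: score merges 667 nm emission and signal to noise over triplicate slides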
[11] = test system: XIP peptide (Xip251-270) binding; test: small-molecule binders of XIP peptide, primary screen, biochemical, small-molecule microarray, fluorescence 635/667 nm, 0.1 µg/mL protein (AID 1182); conditions: fluorescent protein binding, 635 nm, higher = more signal, called active from +8 up or from −8 down
[12] = test system: XIP peptide (Xip251-270); test: small-molecule binders of XIP peptide, primary screen, biochemical, small-molecule microarray, fluorescence 635/667 nm, 0.5 µg/mL protein (AID 1183); conditions: small-molecule microarray binding, fluorescence 635 nm; higher = more signal
[13] = Plasmodium falciparum growth inhibition, primary screen, strain 3D7, DAPI fluorescence, 100 nL (AID 1184);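 note: parasites grown inside human red blood cells in medium with human serum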; conditions: P. falciparum 3D7 growth, 3 d, higher = more signal
[14] = target: Homeobox protein Hox-A13 (Mus musculus) (UniProt Q62424); test: inhibitors of HoxA13-DNA binding, primary screen, biochemical, fluorescence polarization, labeled oligonucleotide (AID 1185); conditions: 15 min, higher = more signal, called active from +8 up or from −8 down
[15] = inhibitors of hydroxyurea-induced Chk1 phosphorylation, primary screen, imaging, HeLa, phospho-Chk1 antibody, percent positive cells (AID 1186); conditions: hydroxyurea-induced phospho-Chk1 immunofluorescence imaging, higher = more signal
[16] = inhibitors of hydroxyurea-induced Chk1 phosphorylation, primary screen, imaging, HeLa, phospho-Chk1 nuclear intensity (AID 1187); conditions: hydroxyurea-induced phospho-Chk1 immunofluorescence imaging, higher = more signal

Sequence of E3 ubiquitin-protein ligase XIAP (Homo sapiens) (P98170 whole entry, looked up): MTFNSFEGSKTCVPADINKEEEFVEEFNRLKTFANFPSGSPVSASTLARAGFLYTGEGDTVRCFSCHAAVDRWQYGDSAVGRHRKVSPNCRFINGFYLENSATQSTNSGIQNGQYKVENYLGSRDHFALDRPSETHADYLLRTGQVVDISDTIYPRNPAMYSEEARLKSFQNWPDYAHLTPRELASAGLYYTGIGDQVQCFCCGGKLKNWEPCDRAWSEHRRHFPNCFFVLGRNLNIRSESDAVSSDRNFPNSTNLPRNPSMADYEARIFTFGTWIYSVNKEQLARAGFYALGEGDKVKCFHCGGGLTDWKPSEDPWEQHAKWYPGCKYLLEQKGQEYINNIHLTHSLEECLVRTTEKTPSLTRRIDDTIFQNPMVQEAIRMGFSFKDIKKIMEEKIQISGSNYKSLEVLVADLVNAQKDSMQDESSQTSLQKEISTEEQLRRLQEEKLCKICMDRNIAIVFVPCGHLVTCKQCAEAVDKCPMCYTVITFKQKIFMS
Sequence of Homeobox protein Hox-A13 (Mus musculus) (Q62424 whole entry, looked up): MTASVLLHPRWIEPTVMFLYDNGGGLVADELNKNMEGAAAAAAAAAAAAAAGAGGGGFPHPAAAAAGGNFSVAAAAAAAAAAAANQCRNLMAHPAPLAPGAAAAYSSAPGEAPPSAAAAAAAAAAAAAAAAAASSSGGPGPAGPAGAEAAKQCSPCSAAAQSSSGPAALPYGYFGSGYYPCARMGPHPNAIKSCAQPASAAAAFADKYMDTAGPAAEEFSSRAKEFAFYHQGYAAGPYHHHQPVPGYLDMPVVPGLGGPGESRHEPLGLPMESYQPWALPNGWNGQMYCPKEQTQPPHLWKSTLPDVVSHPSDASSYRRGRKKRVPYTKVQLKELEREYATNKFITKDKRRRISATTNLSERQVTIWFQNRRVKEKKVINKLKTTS
Sequence of Dihydroorotate dehydrogenase (quinone), mitochondrial (Plasmodium falciparum (isolate 3D7)) (Q08210 whole entry, looked up): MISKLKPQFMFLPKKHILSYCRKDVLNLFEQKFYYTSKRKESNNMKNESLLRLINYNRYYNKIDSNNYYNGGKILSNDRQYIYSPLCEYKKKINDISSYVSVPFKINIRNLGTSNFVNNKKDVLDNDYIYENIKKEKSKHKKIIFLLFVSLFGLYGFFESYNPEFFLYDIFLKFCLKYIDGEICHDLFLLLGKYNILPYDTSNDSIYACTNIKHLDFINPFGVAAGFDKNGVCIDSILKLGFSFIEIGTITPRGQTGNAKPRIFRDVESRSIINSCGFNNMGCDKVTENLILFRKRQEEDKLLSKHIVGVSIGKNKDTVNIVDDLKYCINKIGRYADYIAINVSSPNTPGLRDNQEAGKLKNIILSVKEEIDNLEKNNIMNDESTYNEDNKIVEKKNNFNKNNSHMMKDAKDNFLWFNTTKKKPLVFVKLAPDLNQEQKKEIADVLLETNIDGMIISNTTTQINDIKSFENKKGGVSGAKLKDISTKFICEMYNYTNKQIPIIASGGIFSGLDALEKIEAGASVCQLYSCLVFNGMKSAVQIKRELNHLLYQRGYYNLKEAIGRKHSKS

Structure (SMILES) | z-score [1] | z-score [2] | z-score [3] | composite z-score [4] | z-score [5] | z-score [6] | z-score [7] | z-score [8] | z-score [9] | composite z-score [10] | composite z-score [11] | composite z-score [12] | z-score [13] | z-score [14] | z-score [15] | z-score [16]
CCCCCCCCCCC(O)C1C=CC2C(=O)N(C)C(=O)C2N1Nc1ccc([N+](=O)[O-])cc1[N+](=O)[O-] (stereo not drawn) | -1.62 | 0.869 (inactive) | -1.64 (inactive) | -1.39 (inactive) | 0.695 (inactive) | 0.945 (inactive) | -1.26 (inactive) | -0.459 (inactive) | -1.67 | -0.0994 | -0.0993 (inactive) | 0.464 | 0.625 | -3.99 (inactive) | 0.496 (inactive) | -0.12 (inactive)
CC(C)C[C@@H]1NC(=O)[C@@H]2C[C@H](C(=O)NCCCCCN)[C@H](c3ccc(O)cc3)N2C1=O | -1.3 | 0.732 (inactive) | -0.205 (inactive) | 0.582 (inactive) | -0.226 (inactive) | 1.04 (inactive) | -0.496 (inactive) | -0.728 (inactive) | -0.354 | 0.0015 | 0.0938 (inactive) | 0.725 | 0.179 | -1.88 (inactive) | -0.223 (inactive) | 0.0212 (inactive)
C=CC[C@@]1(C(=O)N2CCOCC2)N=C(c2ccc(OCCCO)cc2)O[C@@H]1c1ccccc1CN=[N+]=[N-] | 0.0491 | 0.0155 (inactive) | 0.118 (inactive) | 0.159 (inactive) | 0.137 (inactive) | -0.109 (inactive) | -0.0245 (inactive) | 0.443 (inactive) | -0.052 | 0.184 | 0.74 (inactive) | 0.758 | -2.26 | -5.78 (inactive) | 0.0151 (inactive) | 0.349 (inactive)
CC(C)(C)OC(=O)CC[C@]1(C(=O)NCc2ccccc2)N=C(c2ccc(OCCCO)cc2)O[C@H]1c1ccccc1CN=[N+]=[N-] | -1.08 | 0.103 (inactive) | -1.49 (inactive) | 0.281 (inactive) | 0.702 (inactive) | 0.53 (inactive) | 0.414 (inactive) | 0.391 (inactive) | -0.551 | 0.0942 | 0.333 (inactive) | 0.688 | -2.39 | -1.28 (inactive) | -0.654 (inactive) | -0.865 (inactive)
CC=CC(O)C1C=CC2C(=O)N(c3ccccc3)C(=O)C2N1Nc1ccccc1F (stereo not drawn) | -0.471 | -0.383 (inactive) | -0.424 (inactive) | -0.813 (inactive) | 1.21 (inactive) | 0.503 (inactive) | -0.382 (inactive) | -0.279 (inactive) | -0.788 | 0.181 | 0.147 (inactive) | 0.744 | -0.48 | -3.7 (inactive) | 0.0921 (inactive) | -0.305 (inactive)
COCC1=C2[C@@H](CCc3ccccc3)OB(O)C[C@@H]2[C@@H]2C(=O)C=CC(=O)[C@@H]2C1 | -1.15 | -5.61 (inactive) | -0.997 (inactive) | -4.14 (inactive) | 0.106 (inactive) | -0.143 (inactive) | -0.244 (inactive) | 0.0271 (inactive) | -0.878 | 0.906 | 0.796 (inactive) | -0.154 | -1.28 | -6.27 (inactive) | 0.162 (inactive) | 0.398 (inactive)
C=C(C(=O)CC[C@@H](OC(C)=O)c1ccc(CO)o1)C(C)C | -0.192 | -0.788 (inactive) | 0.0874 (inactive) | -1.75 (inactive) | 2.05 (inactive) | -0.396 (inactive) | -0.351 (inactive) | -0.374 (inactive) | 0.0268 | 0.68 | 0.164 (inactive) | 0.656 | -0.14 | -4.08 (inactive) | 0.257 (inactive) | 0.636 (inactive)
[N-]=[N+]=Nc1ccccc1C[C@]1(C(=O)N2CCOCC2)N=C(c2ccc(OCCCO)cc2)O[C@H]1c1ccccc1 | 1.32 | -0.576 (inactive) | -1.25 (inactive) | 0.404 (inactive) | -0.608 (inactive) | 1.05 (inactive) | 1.11 (inactive) | 0.356 (inactive) | 0.101 | 0.0761 | 0.511 (inactive) | 0.748 | -2.03 | -5.32 (inactive) | -0.47 (inactive) | -0.106 (inactive)
